# Source: PubChem (National Center for Advancing Translational Sciences (NCATS))
# A selection: hits, their analogues and other compounds. The true share with any hit is near 1.5%.
# USP1 inh: inhibitors of human USP1/UAF1 deubiquitinase | O94782 | recombinant USP1/UAF1, Ub-Rhodamine cleavage fluorescence | Potency, µM (series often up to 57.1 µM), for the others: at the top dose activity change, negative = inhibition, most hits filed as inhibitors | 390,000 tested, 0.23% active | AID 743255; note: potency is the fitted concentration of half-maximal effect; nearly all actives have a fitted effect of over 60% in size
# Target sequence (O94782 whole entry, looked up): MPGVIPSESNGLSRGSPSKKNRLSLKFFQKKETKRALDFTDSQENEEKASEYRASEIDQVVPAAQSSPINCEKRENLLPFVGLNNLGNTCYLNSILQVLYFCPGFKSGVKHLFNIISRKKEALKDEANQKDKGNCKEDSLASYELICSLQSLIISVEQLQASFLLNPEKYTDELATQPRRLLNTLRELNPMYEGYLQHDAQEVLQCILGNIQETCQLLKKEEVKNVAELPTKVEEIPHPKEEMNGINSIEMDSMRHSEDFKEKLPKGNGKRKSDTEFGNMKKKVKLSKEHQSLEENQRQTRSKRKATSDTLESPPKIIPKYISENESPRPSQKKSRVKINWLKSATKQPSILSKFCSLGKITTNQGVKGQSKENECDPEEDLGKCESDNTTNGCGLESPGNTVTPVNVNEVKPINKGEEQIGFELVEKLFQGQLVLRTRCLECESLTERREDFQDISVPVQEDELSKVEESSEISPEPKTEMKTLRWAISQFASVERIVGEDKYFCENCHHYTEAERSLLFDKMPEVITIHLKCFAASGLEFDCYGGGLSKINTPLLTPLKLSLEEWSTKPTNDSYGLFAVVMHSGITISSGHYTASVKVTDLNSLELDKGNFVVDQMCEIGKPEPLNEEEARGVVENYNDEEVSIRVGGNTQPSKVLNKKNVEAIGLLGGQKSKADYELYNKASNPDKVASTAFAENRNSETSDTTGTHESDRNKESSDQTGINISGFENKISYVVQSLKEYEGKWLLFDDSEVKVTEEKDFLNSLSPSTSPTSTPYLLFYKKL
#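 USP1/UAF1 complex (1 nM) preincubated 15 min at room temperature with compound, then Ub-Rho substrate (150 nM final) added. Kinetic fluorescence at 480/540 nm over 6 reads at 60 s intervals; 50 mM HEPES pH 7.8, 0.5 mM EDTA, 0.1 mg/ml BSA, 1 mM TCEP, 0.01% Tween-20.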
# rTrxR1 inhibitor: inhibitors of rat thioredoxin reductase 1 | recombinant rTrxR1, NADPH fluorescence consumption, selenite substrate | Potency, µM (doses to about 114 µM), for the others: at the top dose activity change, negative = inhibition, usual class: inhibitors | 390,000 tested, 1% active | O89049 | AID 588453; note: potency is the fitted concentration of half-maximal effect; nearly all actives have a fitted effect of over 65% in size
#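 Rat TrxR1 (90 nM in the dispensed reagent) was pre-reduced with 400 uM NADPH for 5 min at room temperature, then incubated with compound for 15 min. After 400 uM selenite was added, NADPH fluorescence (Ex 340/Em 450 nm) was followed for 8 min.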
# GALK inhibitor: galactokinase (human) inhibition; P51570; Potency, µM (highest dose often 57.5 µM), for the others: at the top dose activity change, negative = inhibition, hits mostly inhibitors; Purified GALK, Kinase-Glo residual ATP luminescence; 270,000 tested, 0.007% active; note: potency is the fitted concentration of half-maximal effect
#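 Human GALK (5 nM) with 35 uM ATP and 100 uM galactose in 20 mM HEPES pH 8.0, 5 mM MgCl2, 60 mM NaCl, 1 mM DTT, 0.01% BSA. After 1 h at room temperature, leftover ATP was read by Kinase-Glo Plus luminescence.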
# FBPA coupling cs: counter-screen for Giardia aldolase inhibitors: coupling enzyme system | 290,000 tested, 0.67% active | coupling enzyme system counterscreen, AmpLite Red fluorescence | activity change, negative = inhibition, % at 58.2 µM, hits read low; in the data active = activity change below about -30%
#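 Compounds tested against the coupling enzymes alone at 57.5 uM final; readout was AmpLite Red fluorescence (525/598 nm) after 20 min at RT.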
# TrxR1 substrate: rat thioredoxin reductase 1 substrate activity | AID 588456 | purified TrxR1 substrate turnover, NADPH consumption readout | 390,000 tested, 0.01% active | Potency, µM (titrated, usually from 114 µM), without a hit: top-dose activity change, negative = substrate turnover; note: potency is the fitted concentration of half-maximal effect; nearly all actives have a fitted effect of over 50% in size
#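 Rat TrxR1, dispensed at 90 nM, was prereduced with 400 uM NADPH (final) for 5 min at ~22 deg C, then incubated with compound 15 min before 400 uM selenite. A first-read NADPH fluorescence drop versus no-compound background flagged substrates.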
# Numbers without * were called inactive; ? = inconclusive; · = not tested or not shown; ! = repeats disagree; [ ] = another dose, or the depositor's remark. Unless noted, calls come from the whole dose curve; as a rule, active = well fitted curve in the direction sought with a large enough effect; inconclusive = small, poorly fitted or top-dose-only effect, or another doubt; inactive = no such curve, though single readings can be large; an effect the other way counts as inactive or inconclusive. % is set by controls: 0 for no effect and ±100 for the full control effect.
SMILES,USP1 inh,rTrxR1 inhibitor,GALK inhibitor,FBPA coupling cs,TrxR1 substrate
CNC(=O)c1nnsc1S(=O)(=O)c1ccc(Cl)cc1,-7%,0.28µM*,15%,1,3%
O=C(c1ccc2nc(-c3ccco3)c(-c3ccco3)nc2c1)N1CCN(c2ncccn2)CC1,-22%,13µM*,0%,·,5%
O=C(O)c1ccccc1SC1CC(=O)N(c2cccc3ccccc23)C1=O (stereo not given),-9%,20µM*,4%,6,15%
CN1CCc2nc3sc(C(=O)Nc4c(F)cccc4F)c(N)c3cc2C1,?,-8%,·,·,6%
CCOC(=O)/C=C/C(=O)Nc1nccs1,-5%,50µM*,0%,3,-3%
N#CC(C#N)=C1C=C2C=C(N3CCOCC3)CCC2CC1 (stereo not given),4µM*,-13%[57.1 µM],-1%,-1,-2%[57.1 µM]
Cc1ccc(C)c(NC(=S)/C(=C(\[O-])c2ccc(Cl)s2)[n+]2ccccc2)c1,?,8%,-2%,-40*,-2%
CCc1nnc(NS(=O)(=O)c2ccc(NC(=S)NC(=O)c3ccc(Br)cc3)cc2)s1,-19%,50µM*,0%,8,-19%
Cc1ccc(O)c(N=Cc2cc(Cc3ccccc3)cc([N+](=O)[O-])c2O)c1,25µM*,-67%,0%,-11,4%[57.1 µM]
COc1ccc(NC(=O)COc2cccc3c2OC(C)(C)C3)cc1OC,-25%,11%,·,·,2%
Cc1cccc(OCC(=O)Nc2cc(-c3nc4cc(Cl)ccc4o3)ccc2C)c1,·,13%,·,·,5%
O=C(O)CC(C(=O)O)N1C(=O)/C(=C/c2ccc(-c3nc4ccccc4s3)o2)SC1=S (stereo not given),28µM*,?,-17%,0,-30%
O=S(=O)(c1cccc(Cl)c1)N1CCN(c2nc(-c3cccs3)nc3ccccc23)CC1,·,-3%,·,·,3%
CN(N=O)c1ccc2c(c1)Cc1ccccc1-2,·,6%,·,·,-2%[0.0914 µM]
Clc1ccccc1Cn1c(/C=C/c2ccco2)nc2ccccc21,-7%,50µM*,-2%,0,-1%
COc1ccc(/C=c2\[nH]c(=O)/c(=C/c3ccc(OC)c(OC)c3)[nH]c2=O)cc1OC,·,11%,·,·,-4%
N#Cc1nnn(-c2cc(Cl)cc(Cl)c2)c1N,-20%,11%,-1%,1,3%
O=C(OC(C(=O)N1CCOCC1)c1ccccc1)c1c2c(nc3ccccc13)CCCC2 (stereo not given),·,14%,·,·,9%
Cc1ccc(NC(=O)c2nc(S(=O)(=O)Cc3ccccc3)ncc2Cl)cc1,-16%,8.9µM*,1%,1,-2%
COc1ccc(C(C)=O)cc1COC(=O)c1ccc(OCc2c(C)noc2C)cc1,-21%,-12%,3%,1,-1%
COc1ccc(/C=C/C(=O)NCC2COc3ccccc3O2)cc1OC (stereo not given),-3%,8%[57.1 µM],-2%,3,2%[57.1 µM]
NC(=O)CSc1nc2scc(-c3ccco3)c2c(=O)n1-c1ccccc1,-16%,8.9µM*,-3%,3,-2%[57.1 µM]
Cc1c(CN2CCCCC2)c(O)n(CCCO)c(=O)c1C#N,-25%,-37%,5%,-30*,-11%
CCCC(=Nc1ccccc1)C1=C(O)C(C(=O)OC)C(C)(C)CC1=O (stereo not given),-25%,5%,10%,-3,6%
O=Cc1ccc(-c2nc3ccccc3s2)o1,-8%,7%,3%,-1,40%
SMILES,USP1 inh,rTrxR1 inhibitor,GALK inhibitor,FBPA coupling cs,TrxR1 substrate
COc1cc(/C=N/NC(=O)c2ccncc2)c([N+](=O)[O-])cc1OC,-23%,2%[2.29 µM],5%,6,-7%
CC(=O)O[C@@H]1[C@@]2(C)O[C@H]2CC[C@]23O[C@H]2[C@H](OC3=O)C2=C(C)C(=O)O[C@@]21O,?,50µM*,·,5,18%
COc1cc2c(NC3CCN(C)CC3)nc(N3CCCN(C)CC3)nc2cc1OCCCC(C)C,·,-2%,·,·,68%
CC(C)(C)c1ccc(O)c(N=Cc2cccc([N+](=O)[O-])c2)c1,·,-5%,·,·,3%
CCOc1cc(CN2CCN(c3ccc(C(C)=O)cc3)CC2)ccc1OC,-14%,35µM*,-1%,1,2%
COc1ccc(CN(C(=O)/C=C/C(=O)c2ccc(OC)cc2O)C(C(=O)NC2CCCCC2)c2ccncc2)cc1 (stereo not given),-17%,-1%,-1%,-5,-4%
O=C(OCc1ccc(F)cc1)c1ccc2c(c1)-c1ccccc1C2=O,-11%,1%,-2%,·,2%
O=C(CCCl)Nc1cccc2cccnc12,·,13µM*,·,·,9%
O=C1c2ccccc2C(=O)N1c1ccc(S(=O)(=O)N2CCOCC2)cc1,·,17%,·,·,8%
CC(=O)c1ccc(NC(=S)Nc2cccc3cnccc23)cc1,-3%,22µM*,?,-62*,-8%
COc1ccc(Br)cc1C1NC(c2ccc3c(c2)OCO3)=CC(c2cc(Cl)ccc2O)N1 (stereo not given),·,?,·,·,-5%
CCc1ccc(Nc2nc3ccccc3nc2NS(=O)(=O)c2ccccc2)cc1,?,17%,·,·,-9%
CS(=O)(=O)c1ccc(C(=O)Nc2ccc(N3CCOCC3)cc2)c(Cl)c1,-19%,13%[57.1 µM],0%,0,0%[57.1 µM]
CS(=O)(=O)c1ncc(Cl)c(C(=O)Nc2ccc(N3CCOCC3)cc2)n1,-2%,10µM*,4%,-3,4%
Cc1n[nH]c(=S)n(NC(=O)/C=C/C(=O)Nn2c(=S)[nH]nc(C)c2=O)c1=O,-5%,15%[57.1 µM],-1%,0,0%
COC(=O)C1=COC(C)C2CN3CCc4c([nH]c5ccccc45)C3CC12 (stereo not given),-14%,-26%,-1%,-2,8%
Cc1ccc(C(=O)OC(C)C(=O)NC2CCCCC2)cc1S(=O)(=O)N1CCCCC1 (stereo not given),-16%,19%,·,·,2%
Cc1cccc(C)c1NC(=O)c1nc(S(=O)(=O)Cc2ccccc2)ncc1Cl,-4%,16µM*,5%,·,2%
CCOc1ccc(Cl)cc1/C=N/NC(N)=O,-18%,7%,-1%,-39*,3%
Cc1cc(N2CCCC2)nc2ccc(NC(=S)NCCCOC(C)C)cc12,-15%,45µM*,7%,-1,6%
Cc1ccc(S(=O)(=O)/N=C(\Sc2ccccc2)c2ccccc2)cc1,-8%,2.8µM*,3%,2,14%
Cc1oc(-c2ccc(Cl)cc2)nc1CS(=O)CC(=O)NC1CCCC1 (stereo not given),-23%,45µM*,1%,·,-5%
CN(C)c1nc(NS(=O)(=O)c2ccc(Cl)cc2)nc(N(C)C)n1,-2%,7%,4%,-32*,-7%
Cc1nnc(Sc2cc(NCCCO)c([N+](=O)[O-])c3nonc23)s1,14µM*,?,2%,-36*,6%[57.1 µM]
CCN=C1SC(C(=O)Nc2cccc(C)c2)CC(=O)N1CC (stereo not given),-2%,8%,2%,-1,0%
